Compound activity from PubChem.
A selection: hits, their analogues and other compounds. The true share with any hit is near 2.5%.
RAD52 inh – RAD52 DNA annealing inhibitors, primary screen, biochemical, FRET, single point, set 2; recombinant RAD52 DNA annealing, FRET fluorescence; inhibition, % at 18.7 µM; actives 0.46% (n = 360,000); AID 651710, 2012;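 active means every replicate showing at least 50% inhibition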
rRNA inh HTS – reduced GFP signal of wild-type E. coli, primary screen, bacterial rRNA inhibitor project, GFP/RFP fluorescence, OD600, single point; E. coli WT GFP vs humanized-ribosome RFP mutants, 24 h; stronger effect = lower value; DMSO median 0, no signal -100; GFP signal change (wild-type ribosome), % (no concentration beside the values); actives 1.6% (n = 350,000);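 active means significant combined selectivity score with lowered wild-type GFP, culture density cut under 30%, mutant RFP and density less affected; inactive means any of these conditions unmet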
MLL AF4-AF9 inh – inhibitors of AF4 peptide binding to AF9, primary screen, biochemical, AlphaScreen, biotin-AF4 peptide, FLAG-AF9, single point; Protein AF-9 (Homo sapiens), P42568; inhibition, % at 10 µM; actives 0.47% (n = 350,000);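 active means every replicate reaching a set inhibition limit, whatever the replicate mean, cut at about 25% in these data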;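 further: 0% = plate neutral control median and 100% = total signal loss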
Casp6 inh – human caspase-6 inhibitors, primary screen, biochemical, VEID-R110 fluorescence, single point, set 2; purified caspase-6, Z-VEID-R110 cleavage fluorescence; inhibition, % at 12.5 µM; P55212; actives 0.53% (n = 350,000);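 active means mean inhibition across replicates at least about 35%, with every replicate also reaching that limit, limit read from the data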;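 further: 0% = median of neutral control wells and 100% = no fluorescence left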
NSD2 HMT inh – NSD2 histone methyltransferase inhibitors, primary screen, biochemical, AlphaScreen, single concentration, set 2. AID 743445, 2014. NSD2 peptide methylation, 120 min. Histone-lysine N-methyltransferase NSD2 (Homo sapiens), O96028. inhibition, % at 12.5 µM. actives 0.54% (n = 310,000); in the data active means inhibition above about 50%
AlphaScreen art – AlphaScreen signal interference with preloaded methylated product, dose response, artefact control for NSD2 inhibitor project, biochemical, cherry-picked samples; shares compounds with NSD2 HMT inh; AlphaScreen artifact counterscreen, preloaded methylated H4 peptide; AC35, µM (highest dose often 10 µM), for the others: top-dose activity change, negative = signal loss; actives 9.4% (n = 1,500); AID 1053174, 2014; call rule not given here
An asterisk follows results filed as active; . = no result given.

SMILES	RAD52 inh	rRNA inh HTS	MLL AF4-AF9 inh	Casp6 inh	NSD2 HMT inh	AlphaScreen art
CN1CCCCCC1=Nc1ccc([N+](=O)[O-])cc1	1	14	-3	-3	57*	-2%
CC1(C)NC(=O)N(CCOCCOc2c(Cl)cc(Cl)cc2Cl)C1=O	.	.	.	.	125*	-5%
COc1ccc(-c2nnc(NC(=O)c3ccccc3C)o2)cc1	3	-40	3	2	.	.
c1coc(-c2nc(-c3ccco3)c(-c3ccco3)nc2-c2ccco2)c1	.	.	.	.	149*	-6%
O=C1C(=Cc2ccco2)CCC1=Cc1ccco1	-64	19	-1	88*	141*	-9%
C[C@H](CO)N1C[C@H](C)[C@@H](CN(C)S(C)(=O)=O)Oc2c(NC(=O)CCC(F)(F)F)cccc2C1=O	.	1	.	.	.	.
Cc1[nH][nH]c(=O)c1C(c1ccc(-c2ccc(Cl)c(C(=O)O)c2)o1)c1c(C)[nH][nH]c1=O	-31	18	-6	.	131*	2%
Cn1ncc(Cl)c1C(=O)Nc1cc(C(F)(F)F)ccc1F	.	.	.	.	127*	1%
NCCCC[C@H]1CNC(=O)C(=O)N1CCc1cc(C(F)(F)F)cc(C(F)(F)F)c1	-7	19	0	-1	.	.
C[C@@H]1CN([C@@H](C)CO)C(=O)c2cc(N(C)C)ccc2O[C@@H]1CN(C)Cc1ccc(Oc2ccccc2)cc1	.	5	.	.	.	.
Nc1nc(Nc2ccccc2F)nc(NCCO)c1[N+](=O)[O-]	-22	14	4	1	60*	1%
Cc1ccc(NC(=S)Nc2cccc3cnccc23)cc1	-2	-42	3	80*	101*	0%
CCN(CC)CCCNC(=O)C1CCN(C(=O)c2oc3cc4sc(N(C)C)nc4cc3c2C)CC1	20	-8	1	-12	57*	0%
Cc1cccc(NC(=O)c2ccc(NS(=O)(=O)c3cccc4cccnc34)cc2)c1	-7	5	1	0	53*	-5%
C[C@H]1CCCCO[C@@H](CN(C)C)[C@@H](C)CN([C@@H](C)CO)C(=O)c2cc(NS(C)(=O)=O)ccc2O1	-13	4	-1	0	.	.
CCC(=O)Nc1ccc2c(c1)C(=O)N(C)C[C@@H](OC)[C@H](C)CN(Cc1ccncc1)[C@@H](C)CO2	-12	1	-3	.	.	.
Cc1cc(=O)[nH]c(COc2ccccc2)n1	.	.	.	.	55*	-5%
CC(=O)c1ccc(NC(=S)Nc2cccc3cnccc23)cc1	-4	28	-2	0	81*	-8%
N#Cc1cc2ccc(N3CCOCC3)cc2cc1C#N	-15	-34*	4	64*	120*	4%
O=C(NCCc1ccc(Cl)cc1)C1CCN(S(=O)(=O)c2cccs2)CC1	.	.	.	.	7	.
Cc1ccc(C(C[N+](=O)[O-])c2c(C)[nH]n(-c3ccccc3)c2=O)cc1 (centres undefined)	-3	1	-1	1	103*	-3%
Cc1ccc(CSc2nnc(Nc3ccc(C)cc3)s2)cc1	2	-2	.	0	127*	-6%
CC(=O)Nc1ccc(NC(=O)C(C)OC(=O)c2ccccc2NS(=O)(=O)c2cccs2)cc1 (centres undefined)	-11	-10	3	3	-1	.
O=C(C[C@H]1C[C@H]2c3cc(NC(=O)NC4CCCC4)ccc3O[C@H]2[C@H](CO)O1)NCCN1CCCCC1	-11	5	4	-2	.	.
Cc1cc(C)cc(NC(=O)C2C3C=CC4(O3)C2C(=O)N(CCCN2CCCC2)C4C(=O)NC2CCCC(C)C2C)c1 (centres undefined)	-12	-1	2	-9	50*	3%
CC(C)NC(=O)N(C)C[C@H]1Oc2ccc(NC(=O)c3ccncc3)cc2CC(=O)N([C@@H](C)CO)C[C@H]1C	-10	7	-2	-2	.	.
COc1ccc(/C=N/NC(=O)c2cccnc2)cc1CN1CCc2cc(OC)c(OC)cc2C1C (centres undefined)	1	-2	7	-14	4	.
Cc1ccc(NC(=O)CCN2CCN(C/C=C/c3ccccc3)CC2)cc1C	.	.	.	.	64*	-14%
Cc1noc(C)c1S(=O)(=O)Nc1ccc2c(c1)C(=O)N([C@@H](C)CO)C[C@@H](C)[C@@H](CN(C)C(=O)Nc1ccc(F)cc1)OCCCC[C@@H](C)O2	-1	1	2	1	.	.
CC(C)(C)Nc1nc(Cl)nc(NCc2ccccc2)n1	-25	-45	0	0	1	.
